This is an account of results in the supplement of paper PMC11732987, “Enantioselective OTUD7B fragment discovery through chemoproteomics screening and high-throughput optimisation” (Communications Chemistry, 2025).

Test in all cases: log2 ratio of Biotin-Ahx-Ub-VS probe labelling (fragment/DMSO); higher = less target engagement (more negative = stronger competition), active = hit call of the paper (q ≤ 0.05, log2 ratio ≤ -1)
Common to all, as to details: compound concentration: 200 uM; treatment time: 3 h

One assay concerns the target T1, USP42 (UniProt Q9H9J4).
T1 sequence (whole entry): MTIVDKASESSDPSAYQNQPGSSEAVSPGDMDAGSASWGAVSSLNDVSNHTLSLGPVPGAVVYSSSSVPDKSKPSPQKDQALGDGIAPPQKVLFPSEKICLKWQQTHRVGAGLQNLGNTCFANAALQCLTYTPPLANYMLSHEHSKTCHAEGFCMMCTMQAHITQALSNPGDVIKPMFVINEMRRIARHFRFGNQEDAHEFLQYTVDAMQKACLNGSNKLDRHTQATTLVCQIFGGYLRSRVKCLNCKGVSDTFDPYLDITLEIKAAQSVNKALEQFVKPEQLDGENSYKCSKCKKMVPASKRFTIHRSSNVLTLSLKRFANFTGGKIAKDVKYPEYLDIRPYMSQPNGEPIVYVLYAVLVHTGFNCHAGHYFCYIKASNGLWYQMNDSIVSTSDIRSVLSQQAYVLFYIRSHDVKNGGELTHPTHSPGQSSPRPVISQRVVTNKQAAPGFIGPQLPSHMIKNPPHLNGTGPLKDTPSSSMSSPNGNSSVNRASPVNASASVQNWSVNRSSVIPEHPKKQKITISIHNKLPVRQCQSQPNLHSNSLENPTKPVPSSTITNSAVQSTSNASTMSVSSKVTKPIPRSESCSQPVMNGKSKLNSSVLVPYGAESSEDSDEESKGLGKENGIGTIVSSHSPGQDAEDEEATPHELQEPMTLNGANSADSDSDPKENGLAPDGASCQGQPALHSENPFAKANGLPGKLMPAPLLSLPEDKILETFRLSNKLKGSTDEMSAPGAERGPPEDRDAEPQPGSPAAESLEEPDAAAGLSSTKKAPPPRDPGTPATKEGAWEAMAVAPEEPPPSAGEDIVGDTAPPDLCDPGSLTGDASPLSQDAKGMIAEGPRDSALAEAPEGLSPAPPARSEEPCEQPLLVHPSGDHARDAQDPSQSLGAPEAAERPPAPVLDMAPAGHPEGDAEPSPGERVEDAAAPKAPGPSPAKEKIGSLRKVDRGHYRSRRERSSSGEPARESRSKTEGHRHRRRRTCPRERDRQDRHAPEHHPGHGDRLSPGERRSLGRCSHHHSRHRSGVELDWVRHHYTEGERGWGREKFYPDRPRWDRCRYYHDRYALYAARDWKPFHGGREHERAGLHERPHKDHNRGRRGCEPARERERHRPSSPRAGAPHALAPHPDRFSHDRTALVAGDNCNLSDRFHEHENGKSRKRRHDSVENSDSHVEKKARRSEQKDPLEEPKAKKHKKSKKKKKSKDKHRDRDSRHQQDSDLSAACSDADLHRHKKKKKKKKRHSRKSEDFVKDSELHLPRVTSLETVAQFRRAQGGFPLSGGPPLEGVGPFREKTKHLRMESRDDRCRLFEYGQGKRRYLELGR
Put shortly:
(§1)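 Labelled DUBs were enriched with NeutrAvidin, digested with LysC and trypsin, and run by diaPASEF LC-MS/MS. The labelling used Biotin-Ahx-Ub-VS at 0.5 µM final for 1 h on HEK293T lysate (495 µg per sample) previously treated in triplicate with fragment at 200 µM or vehicle for 3 h. Values are average log2 fragment/vehicle ratios by unpaired t-test on global-median-normalised Spectronaut quantities of proteins with ≥2 unique peptides.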

A further assay concerns the target USP46 (UniProt P62068). In short, it runs like this: as §1
A further assay concerns the target T2, USP47 (UniProt Q96K76).
T2 sequence (whole entry): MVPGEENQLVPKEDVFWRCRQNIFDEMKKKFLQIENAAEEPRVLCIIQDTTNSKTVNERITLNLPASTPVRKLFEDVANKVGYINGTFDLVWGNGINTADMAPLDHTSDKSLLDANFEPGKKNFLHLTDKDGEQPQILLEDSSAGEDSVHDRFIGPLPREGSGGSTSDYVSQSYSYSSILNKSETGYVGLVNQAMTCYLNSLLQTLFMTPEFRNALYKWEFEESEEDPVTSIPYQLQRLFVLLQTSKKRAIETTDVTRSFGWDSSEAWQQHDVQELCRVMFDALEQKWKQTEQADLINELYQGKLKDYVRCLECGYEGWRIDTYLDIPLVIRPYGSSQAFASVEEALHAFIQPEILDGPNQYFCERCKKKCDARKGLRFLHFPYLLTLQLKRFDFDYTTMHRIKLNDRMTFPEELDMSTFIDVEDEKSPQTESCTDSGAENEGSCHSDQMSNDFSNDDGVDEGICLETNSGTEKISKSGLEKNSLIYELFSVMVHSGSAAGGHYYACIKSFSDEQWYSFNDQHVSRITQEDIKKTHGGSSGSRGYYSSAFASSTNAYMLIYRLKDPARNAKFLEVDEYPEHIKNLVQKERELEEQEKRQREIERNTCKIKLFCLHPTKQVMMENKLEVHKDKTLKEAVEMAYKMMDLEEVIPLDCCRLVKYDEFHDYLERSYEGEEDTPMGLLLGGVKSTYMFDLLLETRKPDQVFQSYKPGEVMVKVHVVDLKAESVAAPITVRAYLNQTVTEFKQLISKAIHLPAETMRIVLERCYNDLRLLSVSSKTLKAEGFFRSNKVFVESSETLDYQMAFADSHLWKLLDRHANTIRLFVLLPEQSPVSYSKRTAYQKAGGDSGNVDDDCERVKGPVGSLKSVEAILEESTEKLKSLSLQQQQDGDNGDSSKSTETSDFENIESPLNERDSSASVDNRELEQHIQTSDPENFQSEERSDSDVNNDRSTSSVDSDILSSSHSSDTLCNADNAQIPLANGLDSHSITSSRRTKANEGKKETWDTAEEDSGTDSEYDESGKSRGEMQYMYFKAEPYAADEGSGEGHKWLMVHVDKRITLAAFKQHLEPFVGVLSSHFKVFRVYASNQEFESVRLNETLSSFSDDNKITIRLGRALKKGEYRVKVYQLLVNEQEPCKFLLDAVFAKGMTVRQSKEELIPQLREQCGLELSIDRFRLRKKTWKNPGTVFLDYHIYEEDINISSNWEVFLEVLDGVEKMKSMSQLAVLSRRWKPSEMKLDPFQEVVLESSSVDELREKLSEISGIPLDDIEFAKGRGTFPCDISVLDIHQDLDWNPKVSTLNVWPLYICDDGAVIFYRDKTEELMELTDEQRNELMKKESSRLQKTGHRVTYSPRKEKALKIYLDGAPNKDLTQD
In short, it runs like this:
as §1

For the next assay, the target named is T3, USP48 (UniProt Q86UV5).
T3 sequence (whole entry): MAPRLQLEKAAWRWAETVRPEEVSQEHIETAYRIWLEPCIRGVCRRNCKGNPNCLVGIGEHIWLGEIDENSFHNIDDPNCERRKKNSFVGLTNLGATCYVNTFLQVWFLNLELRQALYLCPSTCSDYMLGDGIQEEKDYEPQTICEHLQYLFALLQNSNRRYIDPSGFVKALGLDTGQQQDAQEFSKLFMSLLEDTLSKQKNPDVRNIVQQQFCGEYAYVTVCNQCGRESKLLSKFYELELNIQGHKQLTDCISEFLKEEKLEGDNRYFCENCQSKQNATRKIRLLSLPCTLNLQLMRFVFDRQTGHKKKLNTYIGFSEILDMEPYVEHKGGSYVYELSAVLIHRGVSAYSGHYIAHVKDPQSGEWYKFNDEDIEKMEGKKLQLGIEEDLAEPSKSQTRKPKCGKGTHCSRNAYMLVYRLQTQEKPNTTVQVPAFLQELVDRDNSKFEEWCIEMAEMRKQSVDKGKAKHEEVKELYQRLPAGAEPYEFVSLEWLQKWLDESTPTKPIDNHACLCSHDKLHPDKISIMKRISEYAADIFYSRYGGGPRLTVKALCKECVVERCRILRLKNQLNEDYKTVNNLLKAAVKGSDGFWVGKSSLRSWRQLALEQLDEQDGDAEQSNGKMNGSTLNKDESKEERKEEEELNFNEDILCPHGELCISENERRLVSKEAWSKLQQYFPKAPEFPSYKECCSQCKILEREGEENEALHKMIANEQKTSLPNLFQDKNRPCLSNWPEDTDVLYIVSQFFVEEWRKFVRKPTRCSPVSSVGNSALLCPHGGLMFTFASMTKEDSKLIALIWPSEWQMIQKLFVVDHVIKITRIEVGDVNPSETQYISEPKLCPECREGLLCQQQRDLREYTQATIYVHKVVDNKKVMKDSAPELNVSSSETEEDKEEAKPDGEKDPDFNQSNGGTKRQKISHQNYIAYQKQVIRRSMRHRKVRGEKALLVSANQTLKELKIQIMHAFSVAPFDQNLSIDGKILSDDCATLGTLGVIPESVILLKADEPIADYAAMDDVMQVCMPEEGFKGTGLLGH
In short, it runs like this:
as §1

A further assay addresses T4, USP5 (UniProt P45974).
T4 sequence (whole entry): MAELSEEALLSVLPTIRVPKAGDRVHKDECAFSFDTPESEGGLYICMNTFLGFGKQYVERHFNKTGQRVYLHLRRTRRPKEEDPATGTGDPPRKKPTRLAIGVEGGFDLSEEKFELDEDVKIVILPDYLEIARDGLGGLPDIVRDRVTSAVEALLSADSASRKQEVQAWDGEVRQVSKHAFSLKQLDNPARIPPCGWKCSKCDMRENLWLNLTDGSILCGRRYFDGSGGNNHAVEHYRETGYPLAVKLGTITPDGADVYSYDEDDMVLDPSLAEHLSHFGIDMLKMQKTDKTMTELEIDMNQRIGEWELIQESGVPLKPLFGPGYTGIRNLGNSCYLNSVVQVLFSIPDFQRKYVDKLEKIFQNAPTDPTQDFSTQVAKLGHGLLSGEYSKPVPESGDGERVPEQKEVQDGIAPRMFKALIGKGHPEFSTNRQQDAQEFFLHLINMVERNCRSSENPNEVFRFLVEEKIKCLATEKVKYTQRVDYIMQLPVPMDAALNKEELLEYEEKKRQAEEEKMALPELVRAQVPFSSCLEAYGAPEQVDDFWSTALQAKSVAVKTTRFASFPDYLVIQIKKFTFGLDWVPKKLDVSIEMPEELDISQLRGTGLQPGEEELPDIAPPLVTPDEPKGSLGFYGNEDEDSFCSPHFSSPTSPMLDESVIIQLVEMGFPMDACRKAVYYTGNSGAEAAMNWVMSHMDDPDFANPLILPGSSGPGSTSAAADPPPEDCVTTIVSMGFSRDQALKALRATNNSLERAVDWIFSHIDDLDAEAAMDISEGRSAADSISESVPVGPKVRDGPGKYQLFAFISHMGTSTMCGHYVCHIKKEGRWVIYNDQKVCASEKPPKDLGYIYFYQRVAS
Put shortly:
as §1

The target in another assay is USP54 (UniProt Q70EL1). In short, it runs like this:
as §1

The target in a further assay is USP7 (UniProt Q93009). In short, it runs like this: as §1
USP7, sequence (Q93009 whole entry, looked up): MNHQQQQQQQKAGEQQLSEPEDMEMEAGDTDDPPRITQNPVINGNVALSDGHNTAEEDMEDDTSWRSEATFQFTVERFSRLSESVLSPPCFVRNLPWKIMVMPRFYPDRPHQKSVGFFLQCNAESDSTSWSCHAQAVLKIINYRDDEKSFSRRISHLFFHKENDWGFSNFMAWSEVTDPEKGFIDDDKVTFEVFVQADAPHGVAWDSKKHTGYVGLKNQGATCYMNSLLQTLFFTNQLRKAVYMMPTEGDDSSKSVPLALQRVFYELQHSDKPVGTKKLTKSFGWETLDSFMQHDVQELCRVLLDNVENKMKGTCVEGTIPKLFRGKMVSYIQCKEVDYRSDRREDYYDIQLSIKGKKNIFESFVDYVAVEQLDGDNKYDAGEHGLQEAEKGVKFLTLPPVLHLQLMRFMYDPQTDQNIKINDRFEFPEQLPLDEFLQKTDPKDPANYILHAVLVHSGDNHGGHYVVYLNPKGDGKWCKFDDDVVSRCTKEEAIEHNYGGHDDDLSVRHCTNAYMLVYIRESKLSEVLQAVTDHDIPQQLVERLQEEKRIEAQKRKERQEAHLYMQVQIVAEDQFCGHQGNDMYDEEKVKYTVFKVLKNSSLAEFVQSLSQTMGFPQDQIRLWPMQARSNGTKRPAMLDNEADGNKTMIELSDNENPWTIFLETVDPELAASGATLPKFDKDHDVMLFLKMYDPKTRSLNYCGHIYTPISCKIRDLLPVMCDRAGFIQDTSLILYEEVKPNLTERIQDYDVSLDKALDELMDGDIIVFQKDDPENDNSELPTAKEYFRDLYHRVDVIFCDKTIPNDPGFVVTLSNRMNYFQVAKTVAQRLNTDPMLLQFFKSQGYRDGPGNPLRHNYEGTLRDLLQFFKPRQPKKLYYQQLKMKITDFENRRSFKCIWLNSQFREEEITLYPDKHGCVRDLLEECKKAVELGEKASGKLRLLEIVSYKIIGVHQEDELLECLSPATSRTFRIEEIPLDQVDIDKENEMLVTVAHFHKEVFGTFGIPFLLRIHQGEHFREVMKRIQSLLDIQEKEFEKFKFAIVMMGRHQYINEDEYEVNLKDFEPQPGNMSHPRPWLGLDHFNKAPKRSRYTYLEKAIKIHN
A further assay addresses T5, USP8 (UniProt P40818).
T5 sequence (whole entry): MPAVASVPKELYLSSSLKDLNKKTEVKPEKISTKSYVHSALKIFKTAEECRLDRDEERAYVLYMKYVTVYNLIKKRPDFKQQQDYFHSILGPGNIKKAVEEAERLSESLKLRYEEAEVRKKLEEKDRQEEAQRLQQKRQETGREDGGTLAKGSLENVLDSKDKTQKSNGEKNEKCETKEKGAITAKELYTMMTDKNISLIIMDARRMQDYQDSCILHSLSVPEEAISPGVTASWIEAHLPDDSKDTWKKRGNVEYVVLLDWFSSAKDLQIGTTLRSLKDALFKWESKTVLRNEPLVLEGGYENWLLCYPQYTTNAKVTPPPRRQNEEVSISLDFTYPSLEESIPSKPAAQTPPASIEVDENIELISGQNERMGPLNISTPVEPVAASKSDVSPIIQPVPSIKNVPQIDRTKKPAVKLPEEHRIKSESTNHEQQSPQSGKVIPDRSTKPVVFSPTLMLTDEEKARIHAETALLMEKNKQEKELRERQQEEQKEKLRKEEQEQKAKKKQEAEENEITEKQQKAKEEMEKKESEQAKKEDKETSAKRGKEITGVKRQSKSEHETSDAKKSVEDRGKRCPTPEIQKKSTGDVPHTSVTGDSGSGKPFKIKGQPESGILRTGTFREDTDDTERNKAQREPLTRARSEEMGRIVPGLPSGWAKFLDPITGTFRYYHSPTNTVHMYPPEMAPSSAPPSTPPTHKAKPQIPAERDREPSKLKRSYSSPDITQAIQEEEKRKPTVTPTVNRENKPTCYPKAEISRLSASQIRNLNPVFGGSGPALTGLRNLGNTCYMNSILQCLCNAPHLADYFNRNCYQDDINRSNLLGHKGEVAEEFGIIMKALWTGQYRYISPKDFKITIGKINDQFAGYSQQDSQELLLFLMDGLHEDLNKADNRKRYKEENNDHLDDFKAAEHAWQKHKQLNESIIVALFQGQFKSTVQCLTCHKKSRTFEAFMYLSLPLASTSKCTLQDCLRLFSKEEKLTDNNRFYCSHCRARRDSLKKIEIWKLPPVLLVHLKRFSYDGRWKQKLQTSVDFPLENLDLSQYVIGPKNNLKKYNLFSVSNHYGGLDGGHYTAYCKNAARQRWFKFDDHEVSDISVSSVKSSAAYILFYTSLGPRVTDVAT
In short, it runs like this: as §1

The target of the next assay is USP9X (UniProt Q93008). Put shortly: as §1
USP9X, sequence (Q93008 whole entry): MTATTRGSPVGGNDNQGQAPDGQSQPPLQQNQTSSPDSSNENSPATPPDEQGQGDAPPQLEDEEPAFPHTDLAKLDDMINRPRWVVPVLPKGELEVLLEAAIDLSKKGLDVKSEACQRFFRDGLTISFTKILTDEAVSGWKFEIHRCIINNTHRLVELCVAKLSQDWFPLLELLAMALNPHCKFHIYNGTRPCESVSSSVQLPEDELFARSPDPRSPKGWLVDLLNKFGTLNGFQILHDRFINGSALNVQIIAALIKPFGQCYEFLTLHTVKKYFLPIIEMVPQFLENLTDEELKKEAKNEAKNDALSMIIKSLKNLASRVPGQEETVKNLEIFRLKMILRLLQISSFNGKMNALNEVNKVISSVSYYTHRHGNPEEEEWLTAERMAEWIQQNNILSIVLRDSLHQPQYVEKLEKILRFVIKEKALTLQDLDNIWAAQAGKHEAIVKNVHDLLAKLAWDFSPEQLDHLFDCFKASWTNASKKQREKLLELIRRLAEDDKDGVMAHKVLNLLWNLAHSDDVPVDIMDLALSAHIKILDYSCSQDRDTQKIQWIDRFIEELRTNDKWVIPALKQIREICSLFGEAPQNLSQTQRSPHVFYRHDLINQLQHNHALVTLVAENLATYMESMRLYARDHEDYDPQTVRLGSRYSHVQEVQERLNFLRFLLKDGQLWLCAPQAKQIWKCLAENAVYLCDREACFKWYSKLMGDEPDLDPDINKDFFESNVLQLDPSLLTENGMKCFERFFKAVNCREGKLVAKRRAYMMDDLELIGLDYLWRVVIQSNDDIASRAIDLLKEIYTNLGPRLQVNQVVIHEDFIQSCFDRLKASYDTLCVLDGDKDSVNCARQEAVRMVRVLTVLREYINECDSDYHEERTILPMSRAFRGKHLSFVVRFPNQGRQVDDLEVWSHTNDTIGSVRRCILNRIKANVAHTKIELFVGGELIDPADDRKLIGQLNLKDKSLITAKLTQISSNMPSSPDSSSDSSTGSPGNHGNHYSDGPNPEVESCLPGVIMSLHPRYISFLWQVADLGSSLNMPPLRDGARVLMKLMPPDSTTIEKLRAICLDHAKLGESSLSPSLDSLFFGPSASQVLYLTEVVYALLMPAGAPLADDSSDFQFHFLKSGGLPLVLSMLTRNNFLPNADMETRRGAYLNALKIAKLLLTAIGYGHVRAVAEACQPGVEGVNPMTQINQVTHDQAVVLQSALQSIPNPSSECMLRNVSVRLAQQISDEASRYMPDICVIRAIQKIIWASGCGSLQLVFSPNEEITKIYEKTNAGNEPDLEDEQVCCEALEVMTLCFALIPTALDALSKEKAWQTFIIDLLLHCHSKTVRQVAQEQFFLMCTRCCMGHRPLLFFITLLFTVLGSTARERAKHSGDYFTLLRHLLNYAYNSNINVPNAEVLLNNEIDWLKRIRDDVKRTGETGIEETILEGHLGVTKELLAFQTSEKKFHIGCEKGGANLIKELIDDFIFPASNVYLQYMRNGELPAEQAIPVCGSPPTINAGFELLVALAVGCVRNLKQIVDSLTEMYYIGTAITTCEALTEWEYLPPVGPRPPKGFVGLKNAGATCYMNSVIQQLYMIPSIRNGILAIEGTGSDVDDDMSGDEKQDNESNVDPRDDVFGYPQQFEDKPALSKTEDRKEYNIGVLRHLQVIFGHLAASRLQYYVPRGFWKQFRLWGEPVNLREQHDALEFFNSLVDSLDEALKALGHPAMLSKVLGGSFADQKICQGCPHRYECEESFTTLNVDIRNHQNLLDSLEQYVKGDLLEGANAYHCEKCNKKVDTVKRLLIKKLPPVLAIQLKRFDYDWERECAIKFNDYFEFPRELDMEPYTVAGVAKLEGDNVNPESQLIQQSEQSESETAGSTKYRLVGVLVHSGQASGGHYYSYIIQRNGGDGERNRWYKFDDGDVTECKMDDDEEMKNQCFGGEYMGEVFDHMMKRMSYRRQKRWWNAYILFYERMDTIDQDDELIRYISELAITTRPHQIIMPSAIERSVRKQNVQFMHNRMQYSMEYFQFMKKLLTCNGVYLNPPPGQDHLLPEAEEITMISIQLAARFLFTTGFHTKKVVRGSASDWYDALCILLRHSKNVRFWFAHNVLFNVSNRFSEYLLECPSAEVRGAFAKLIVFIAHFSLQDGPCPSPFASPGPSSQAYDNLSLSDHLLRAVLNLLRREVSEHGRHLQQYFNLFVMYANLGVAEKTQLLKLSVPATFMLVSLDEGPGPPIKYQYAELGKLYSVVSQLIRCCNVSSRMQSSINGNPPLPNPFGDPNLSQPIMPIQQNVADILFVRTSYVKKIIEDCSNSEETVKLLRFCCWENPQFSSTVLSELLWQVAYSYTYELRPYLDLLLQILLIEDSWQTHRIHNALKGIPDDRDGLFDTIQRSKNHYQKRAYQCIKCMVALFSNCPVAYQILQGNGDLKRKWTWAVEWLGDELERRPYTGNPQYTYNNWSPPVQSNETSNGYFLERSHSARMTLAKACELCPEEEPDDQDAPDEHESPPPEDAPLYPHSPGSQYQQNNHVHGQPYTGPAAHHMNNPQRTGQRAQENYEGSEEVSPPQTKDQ
In the next assay the target is UniProt O00487. In short, it runs like this: as §1
UniProt O00487, sequence (O00487 whole entry): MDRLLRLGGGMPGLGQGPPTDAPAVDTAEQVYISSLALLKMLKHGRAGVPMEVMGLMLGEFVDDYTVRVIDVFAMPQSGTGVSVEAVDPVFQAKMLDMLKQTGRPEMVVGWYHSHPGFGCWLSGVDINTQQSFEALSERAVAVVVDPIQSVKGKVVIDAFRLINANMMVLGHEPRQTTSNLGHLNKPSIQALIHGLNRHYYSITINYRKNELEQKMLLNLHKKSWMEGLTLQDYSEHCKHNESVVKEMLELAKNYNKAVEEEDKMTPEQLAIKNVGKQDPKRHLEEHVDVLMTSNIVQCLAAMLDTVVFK

Molecules are shown by their SMILES. Unmarked numbers belong to inactive results.

USP46, sequence (P62068 whole entry): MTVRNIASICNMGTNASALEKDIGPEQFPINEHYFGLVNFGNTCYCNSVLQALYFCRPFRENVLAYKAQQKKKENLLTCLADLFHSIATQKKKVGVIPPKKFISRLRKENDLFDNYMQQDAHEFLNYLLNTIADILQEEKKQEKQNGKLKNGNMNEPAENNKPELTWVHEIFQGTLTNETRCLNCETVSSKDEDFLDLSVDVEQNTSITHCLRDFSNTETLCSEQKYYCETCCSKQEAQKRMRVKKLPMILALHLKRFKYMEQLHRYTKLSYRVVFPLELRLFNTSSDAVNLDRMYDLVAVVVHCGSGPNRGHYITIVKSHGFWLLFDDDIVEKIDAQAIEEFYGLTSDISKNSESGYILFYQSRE

Take `Cl.O=C(CCl)N1CCC(n2nc3ccccc3n2)CC1`: the “log2 ratio of Biotin-Ahx-Ub-VS probe labelling” value with USP42 was 0.181; in the assay with USP46 it was -0.321; with USP47, -0.894; with USP48, -0.485; in the assay with USP5, -0.467; in the assay with USP54, -0.186. Besides, the “log2 ratio of Biotin-Ahx-Ub-VS probe labelling” value was -1.88 (active) in the assay with USP7, -0.518 in the assay with USP8, -0.485 with USP9X and -0.114 with UniProt O00487.
